# Reference: the supplement of paper PMC8728848
# Many of the other results were omitted from the sample, so the strongest signals are more common in it than they were.
# B1: Threefoil (Haloarcula marismortui) (protein)
# chain: GSSHHHHHHHHHHSSGLVPRGSHMGDGYYKLVARHSGKALDVENASTSDGANVIQYSYSGGDNQQWRLVDLGDGYYKLVARHSGKALDVENASTSDGANVIQYSYSGGDNQQWRLVDLGDGYYKLVARHSGKALDVENASTSDGANVIQYSYSGGDNQQWRLVDL
# Key:
# Test in all cases: glycan array binding signal (z-score within array); higher = stronger binding
# Details in all cases: glycan notation: IUPAC condensed, linker removed
# [1] = target: Fuc(a1-2)Gal(b1-3)GalNAc(a1-3)[Fuc(a1-2)]Gal(b1-4)GlcNAc
# In short: (§1)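 Glycan array binding is given as a within-array Z-score, which can be read as non-binding when negative. The arrays, 3228 of them, came from the Consortium for Functional Glycomics database and were retained only where the protein sequence was available. Z-scores were averaged across arrays of the same protein sequence at different concentrations or buffers and across linkers.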
# [2] = target: Fuc(a1-2)Gal(b1-3)GlcNAc(b1-2)Man(a1-3)[Fuc(a1-2)Gal(b1-3)GlcNAc(b1-2)Man(a1-6)]Man(b1-4)GlcNAc(b1-4)[Fuc(a1-6)]GlcNAc
# In short: as §1
# [3] = target: Fuc(a1-2)Gal(b1-3)GlcNAc(b1-3)Gal(b1-4)Glc
# In short: as §1
# Fuc(a1-2)Gal(b1-4)Glc = target: Fuc(a1-2)Gal(b1-4)Glc
# In short: as §1
# [4] = target: Fuc(a1-2)Gal3S(b1-4)GlcNAc
# In short: as §1
# [5] = target: Fuc(a1-2)Gal6S(b1-4)Glc6S
# In short: as §1
# [6] = target: Fuc(a1-2)[GalNAc(a1-4)]Gal(b1-4)GlcNAc
# In short: as §1
# [7] = target: Fuc(a1-3)[Gal(b1-4)]GlcNAc
# In short: as §1
# Gal(a1-3)Gal(b1-3)GlcNAc = target: Gal(a1-3)Gal(b1-3)GlcNAc
# In short: as §1
# [8] = target: Gal(a1-3)Gal(b1-3)[Fuc(a1-4)]GlcNAc(b1-2)Man(a1-3)[Gal(a1-3)Gal(b1-3)[Fuc(a1-4)]GlcNAc(b1-2)Man(a1-6)]Man(b1-4)GlcNAc(b1-4)GlcNAc
# In short: as §1
# Gal(a1-4)Gal(b1-4)Glc = target: Gal(a1-4)Gal(b1-4)Glc
# In short: as §1
# [9] = target: Gal(b1-3)GlcNAc(b1-2)[Gal(b1-3)GlcNAc(b1-6)]Man(a1-6)[Gal(b1-3)GlcNAc(b1-2)Man(a1-3)]Man(b1-4)GlcNAc(b1-4)GlcNAc
# In short: as §1
# [10] = target: Gal(b1-3)GlcNAc(b1-3)Gal(b1-3)GlcNAc
# In short: as §1
# [11] = target: Gal(b1-3)GlcNAc(b1-3)Gal(b1-4)GlcNAc(b1-3)Gal(b1-4)GlcNAc(b1-2)[Gal(b1-3)GlcNAc(b1-3)Gal(b1-4)GlcNAc(b1-3)Gal(b1-4)GlcNAc(b1-6)]Man(a1-6)[Gal(b1-3)GlcNAc(b1-3)Gal(b1-4)GlcNAc(b1-3)Gal(b1-4)GlcNAc(b1-2)Man(a1-3)]Man(b1-4)GlcNAc(b1-4)[Fuc(a1-6)]GlcNAc
# In short: as §1
# [12] = target: Gal(b1-3)[Fuc(a1-4)]GlcNAc(b1-3)Gal(b1-4)GlcNAc
# In short: as §1
# [13] = target: Gal(b1-3)[Neu5Ac(a2-6)]GlcNAc(b1-4)Gal(b1-4)Glc
# In short: as §1
# [14] = target: Gal(b1-3)[Neu5Ac(b2-6)]GalNAc
# In short: as §1
# [15] = target: Gal(b1-4)GalNAc(b1-3)[Fuc(a1-2)]Gal(b1-4)GlcNAc
# In short: as §1
# [16] = target: Gal(b1-4)GlcNAc(a1-6)Gal(b1-4)GlcNAc
# In short: as §1
# Gal(b1-4)GlcNAc(b1-2)Man = target: Gal(b1-4)GlcNAc(b1-2)Man
# In short: as §1
# [17] = target: Gal(b1-4)GlcNAc(b1-2)[Gal(b1-4)GlcNAc(b1-4)]Man(a1-3)[Gal(b1-4)GlcNAc(b1-2)Man(a1-6)]Man(b1-4)GlcNAc(b1-4)GlcNAc
# In short: as §1
# [18] = target: Gal(b1-4)GlcNAc(b1-2)[Gal(b1-4)GlcNAc(b1-4)]Man(a1-3)[GlcNAc(b1-4)][Gal(b1-4)GlcNAc(b1-2)[Gal(b1-4)GlcNAc(b1-6)]Man(a1-6)]Man(b1-4)GlcNAc(b1-4)GlcNAc
# In short: as §1
# [19] = target: Gal(b1-4)GlcNAc(b1-2)[Gal(b1-4)GlcNAc(b1-6)]Man(a1-6)[Gal(b1-4)GlcNAc(b1-2)Man(a1-3)]Man(b1-4)GlcNAc(b1-4)GlcNAc
# In short: as §1
# [20] = target: Gal(b1-4)GlcNAc(b1-2)[Gal(b1-4)GlcNAc(b1-6)]Man(a1-6)[Gal(b1-4)GlcNAc(b1-2)Man(a1-3)]Man(b1-4)GlcNAc(b1-4)[Fuc(a1-6)]GlcNAc
# In short: as §1
# [21] = target: Gal(b1-4)GlcNAc(b1-2)[Gal(b1-4)GlcNAc(b1-6)]Man(a1-6)[GlcNAc(b1-4)][Gal(b1-4)GlcNAc(b1-2)[Gal(b1-4)GlcNAc(b1-4)]Man(a1-3)]Man(b1-4)GlcNAc(b1-4)[Fuc(a1-6)]GlcNAc
# In short: as §1
# [22] = target: Gal(b1-4)GlcNAc(b1-3)Gal(b1-4)GlcNAc(b1-2)[Gal(b1-4)GlcNAc(b1-3)Gal(b1-4)GlcNAc(b1-6)]Man(a1-6)[Gal(b1-4)GlcNAc(b1-3)Gal(b1-4)GlcNAc(b1-2)Man(a1-3)]Man(b1-4)GlcNAc(b1-4)[Fuc(a1-6)]GlcNAc
# In short: as §1
# [23] = target: Gal(b1-4)GlcNAc(b1-3)Gal(b1-4)GlcNAc(b1-3)Gal(b1-4)GlcNAc(b1-2)Man(a1-3)[Gal(b1-4)GlcNAc(b1-3)Gal(b1-4)GlcNAc(b1-3)Gal(b1-4)GlcNAc(b1-2)Man(a1-6)]Man(b1-4)GlcNAc(b1-4)[Fuc(a1-6)]GlcNAc
# In short: as §1
# [24] = target: Gal(b1-4)GlcNAc(b1-3)Gal(b1-4)GlcNAc(b1-3)Gal(b1-4)GlcNAc(b1-2)[Gal(b1-4)GlcNAc(b1-3)Gal(b1-4)GlcNAc(b1-3)Gal(b1-4)GlcNAc(b1-6)]Man(a1-6)[Gal(b1-4)GlcNAc(b1-3)Gal(b1-4)GlcNAc(b1-3)Gal(b1-4)GlcNAc(b1-2)Man(a1-3)]Man(b1-4)GlcNAc(b1-4)[Fuc(a1-6)]GlcNAc
# In short: as §1
# [25] = target: Gal(b1-4)GlcNAc(b1-3)Gal(b1-4)GlcNAc(b1-3)Gal(b1-4)GlcNAc(b1-3)Gal(b1-4)GlcNAc(b1-2)Man(a1-3)[Gal(b1-4)GlcNAc(b1-3)Gal(b1-4)GlcNAc(b1-3)Gal(b1-4)GlcNAc(b1-3)Gal(b1-4)GlcNAc(b1-2)Man(a1-6)]Man(b1-4)GlcNAc(b1-4)[Fuc(a1-6)]GlcNAc
# In short: as §1
# [26] = target: Gal(b1-4)GlcNAc(b1-3)Gal(b1-4)GlcNAc(b1-3)Gal(b1-4)GlcNAc(b1-3)Gal(b1-4)GlcNAc(b1-2)[Gal(b1-4)GlcNAc(b1-3)Gal(b1-4)GlcNAc(b1-3)Gal(b1-4)GlcNAc(b1-3)Gal(b1-4)GlcNAc(b1-6)]Man(a1-6)[Gal(b1-4)GlcNAc(b1-3)Gal(b1-4)GlcNAc(b1-3)Gal(b1-4)GlcNAc(b1-3)Gal(b1-4)GlcNAc(b1-2)Man(a1-3)]Man(b1-4)GlcNAc(b1-4)[Fuc(a1-6)]GlcNAc
# In short: as §1
binder,measurement,setting,value
B1,glycan array binding signal (z-score),[1],-0.165
same,glycan array binding signal (z-score),[2],0.056
same,glycan array binding signal (z-score),[3],-0.192
same,glycan array binding signal (z-score),Fuc(a1-2)Gal(b1-4)Glc,-0.107
same,glycan array binding signal (z-score),[4],-0.199
same,glycan array binding signal (z-score),[5],-0.153
same,glycan array binding signal (z-score),[6],-0.341
same,glycan array binding signal (z-score),[7],-0.151
same,glycan array binding signal (z-score),Gal(a1-3)Gal(b1-3)GlcNAc,-0.298
same,glycan array binding signal (z-score),[8],-0.217
same,glycan array binding signal (z-score),Gal(a1-4)Gal(b1-4)Glc,0.139
same,glycan array binding signal (z-score),[9],0.155
same,glycan array binding signal (z-score),[10],-0.266
same,glycan array binding signal (z-score),[11],0.426
same,glycan array binding signal (z-score),[12],0.307
same,glycan array binding signal (z-score),[13],-0.13
same,glycan array binding signal (z-score),[14],-0.229
same,glycan array binding signal (z-score),[15],-0.231
same,glycan array binding signal (z-score),[16],0.067
same,glycan array binding signal (z-score),Gal(b1-4)GlcNAc(b1-2)Man,-0.105
same,glycan array binding signal (z-score),[17],3.48
same,glycan array binding signal (z-score),[18],8.13
same,glycan array binding signal (z-score),[19],0.527
same,glycan array binding signal (z-score),[20],3.39
same,glycan array binding signal (z-score),[21],6.8
same,glycan array binding signal (z-score),[22],6.34
same,glycan array binding signal (z-score),[23],6.67
same,glycan array binding signal (z-score),[24],9.87
same,glycan array binding signal (z-score),[25],3.74
same,glycan array binding signal (z-score),[26],7.31
